# Results published in PubChem BioAssay (NCI).
# The panel holds about 83,000 compounds, 20% with a hit somewhere; the sample as a whole holds those more often.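 Cell lines were cultured in 96-well plates, exposed to a single compound concentration, and assessed for percent growth 48 hours later.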 Unmarked numbers belong to inactive results. Calls of active or inactive are those of the source.
# System: MDA-MB-435 melanoma
# Test: NCI-60 one-dose screen, 48 h (100 = growth as untreated, 0 = no growth, -100 = all killed)
# Conditions: 10 µM unless noted
# Method: Growth inhibition of the MDA-MB-435 human Melanoma tumor cell line is measured as a screen for anti-cancer activity. Cells are grown in 96 well plates and exposed to the test compound for 48 hours. Compounds are tested at a single concentration, which is 10^-5 M for most compounds. The reported endpoint is percent growth (GI% or GIPRCNT), where numbers from 0 - 100% represent growth inhibition, and numbers from -100% - 0 represent cell death. For example, a value of 40 represents 60% growth inhibition. A value of 0 means no net growth occurred over the course of the experiment. A value of -40 indicates 40% of cells at the beginning of the experiment died by the end of the experiment. A value of -100 means all cells are dead at the end of the experiment.
# NCI-60 Human Tumor Cell Lines Screen was performed using the standard one-dose NCI protocol, which is described in more detail at https://dtp.cancer.gov/discovery_development/nci-60/default.htm.
# Compounds with GIPRCNT values below 10 were considered active. Activity score was based on GIPRCNT using the following formula: […]
# Score is 0 for GIPRCNT values of 100 or above, 50 for GIPRCNT values of 0, and 100 for GIPRCNT values of -100.
row,Compound,growth
1,Cc1c(C(N)=O)sc2c1c(=O)n(Cc1ccccc1)c1nnc(S(=O)(=O)CC(=O)Nc3ccc(Cl)cc3)n21,46.2%
2,CCC(C)CC(C)C(=O)c1c(O)ccn(OC)c1=O (stereo not given),73.6%
3,O=C(CCc1nnc(Cn2ccnc2)o1)c1nc2ccccc2[nH]1,111%
4,Cc1scc2c1N(C(=O)CN1CCN(C)CC1)c1ccccc1NC2=O,110%
5,CN1C(=O)/C(=C/c2nc(-c3cccc(F)c3)n3ccccc23)c2ccccc21,93.6%
6,Nc1nonc1-c1nc2ccccc2n1CC(=O)Nc1ccc2c(c1)COC2=O,5.9% (active)
7,ClC1=C(Cl)C(=C2C(Cl)=C(Cl)C(Cl)=C2Cl)C(Cl)=C1Cl,105%
8,Cc1ccccc1-c1cc(Cc2ccccc2O)c(=O)[nH]n1,109%
9,CCOC(=O)/C(=C/c1ccccc1)C(=O)c1ccccc1,50.8%
10,COc1ccc2c(c1)C(=O)c1c-2c(OCCCN(C)C)nc2cc(Br)ccc12,90.2%
11,COc1cc(C2=NN(C(C)=O)C(c3ccc(OC(C)=O)cc3OC(C)=O)O2)c(OC(C)=O)c2ccccc12 (stereo not given),28.8%
12,Cc1cc(C(C)(C)c2cc(C)c(O)c(CN(C)C)c2)cc(CN(C)C)c1O,78.1%
13,O=C(/C(=C/c1ccc([N+](=O)[O-])cc1)c1ccccc1)c1ccccc1,10.9%
14,Clc1ccc2nc(Cl)c3ccccc3c2c1,50.3%
15,CCC(C)(C)C(=O)O[C@H]1C[C@@H](C)C=C2C=C[C@H](C)[C@H](CC[C@@H]3C[C@@H](O)CC(=O)O3)[C@H]21,68.8%
16,O=C(O)c1ccc(NC(=O)c2cccc(Nc3ccnc(C(F)(F)F)c3)c2)cc1,106%
17,CCCCc1nc(Cl)c(CO)n1Cc1ccc(-c2ccccc2-c2nn[nH]n2)cc1,96.5%
18,C=CCOc1ccc2c(c1)CC[C@@H]1[C@@H]2CC[C@@]2(C)[C@H]1CC[C@]2(C)O,86.9%
19,COc1ccc2nc3cc(Cl)ccc3c(N3CCN(c4ccnc(Nc5ccc(F)cc5)n4)CC3)c2c1,74.5%
20,Cn1c(=O)c2c(nc(Br)n2CCC(=O)Nc2ccc(F)cc2)n(C)c1=O,108%

row,Compound,growth
1,O=C(Nc1ccc(Cl)cc1)c1cc2c(cc1O)[nH]c1ccccc12,-25.6% (active)
2,Oc1ccccc1/C=N\Nc1ccccc1,28.6%
3,CC(C)C/C(=N\NC(=O)c1ccncc1)c1cc(Cl)ccc1O,32.4%
4,Oc1ccccc1C=Nc1ccccc1N=Cc1ccccc1O.[Cu+2],56%
5,Nc1nc(SCc2ccccc2Cl)c(-c2ccccc2)c(SCc2ccccc2Cl)n1,88.8%
6,CC(C)(C)c1ccc(S(=O)(=O)O)s1,102%
7,O=C1NCN(c2ccccc2)C12CCN(CCCC(c1ccc(F)cc1)c1ccc(F)cc1)CC2,47.7%
8,Nc1ccc2c(c1)/C(=N/O)c1cc([N+](=O)[O-])ccc1-2,50.9%
9,CCN1C(=O)c2ccc3c4c(ccc(c24)C1=O)C(=O)N(CCCNCc1ccccc1OC)C3=O,-80.3% (active)
10,CCOC(=O)C1=C(C)N2C(=NC3=C(CCC/C3=C\c3ccc(Cl)cc3)C2c2ccc(Cl)cc2)S1 (stereo not given),-14% (active)
11,Cc1cc(C)n2nc(SCC(=O)Nc3sc4c(c3C(N)=O)CCC4)nc2n1,108%
12,COc1ccc(C2=NN(C(=O)c3cc(OC)c(OC)c(OC)c3)C(c3ccc(C#N)cc3)C2)cc1OC (stereo not given),-40.4% (active)
13,Cc1cc(O)c2c(c1)C[C@H]1[C@@H]3CC[C@H]4CC(=O)CC[C@]4(C)[C@H]3CC(=O)[C@]21C,91.1%
14,O=C(Nc1ccc(Oc2ccc(NC(=O)Nc3ccc([N+](=O)[O-])cc3)cc2)cc1)Nc1ccc([N+](=O)[O-])cc1,5.67% (active)
15,O=C1c2ccccc2-c2c1nc1ccccc1[n+]2[O-],110%
16,Cc1ccc([N+](=O)[O-])cc1NC(=O)Nc1cccc(F)c1,76.7%
17,COc1ccc2c(c1)C(=O)c1c-2c(OCCN(C)C)nc2cc(OC)ccc12,18.5%
18,O=C(CSCC(=O)N/N=C/c1ccccc1O)N/N=C\c1ccccc1O,50.9%
19,S=c1[nH]nc2sc3ccccc3n12,118%
20,COC(=O)[C@]1(CCSC)N[C@H](c2cn(-c3ccccc3)nc2C)[C@@H]2C(=O)N(c3ccc(C)cc3)C(=O)[C@@H]21,105%
